Sampled rows, rich in hits. Any-hit rate of the full collection: about 11%.
MCF10A rerep: inducers of DNA re-replication in MCF 10A breast cells. MCF 10A DNA re-replication, Hoechst nuclear intensity, 48 h. Potency, µM (highest dose often 46.1 µM), hits mostly activators. 2.9% of 350,000 active. AID 624296; also: nearly all actives have a fitted effect of over 50% in size
SW480 rerep: DNA re-replication induction in SW480 cells; SW480 DNA re-replication, Hoechst DNA content imaging, 48 h; Potency, µM (series often up to 46.1 µM), hits mostly activators; 1.8% of 340,000 active; AID 624297; also: nearly all actives have a fitted effect of over 55% in size
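DNA re-replication was detected as more nuclei of elevated Hoechst intensity after 48 hr exposure to compound (23 nL pinned per well of 250 cells).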
VP16 counter: Gal4-VP16 reporter inhibition counter-screen; 3.5% of 310,000 active; Drosophila S2 Gal4-VP16 UAS-luciferase, luminescence, 20 h; Potency, µM (titrated, usually from 53.6 µM), usual class: inhibitors;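 also: Gal4-VP16 expression switched on by copper sulfate through the metallothionein promoter; nearly all actives have a fitted effect of over 50% in size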
RORg inh: blocks mouse ROR gamma transcriptional activity | Drosophila S2 Gal4-RORgamma UAS-luciferase reporter, 20 h | Potency, µM (series often up to 53.6 µM), usual class: inhibitors | 5.4% of 310,000 active; also: nearly all actives have a fitted effect of over 60% in size
Target sequence (P51450 whole entry, looked up, the tested form may be a part): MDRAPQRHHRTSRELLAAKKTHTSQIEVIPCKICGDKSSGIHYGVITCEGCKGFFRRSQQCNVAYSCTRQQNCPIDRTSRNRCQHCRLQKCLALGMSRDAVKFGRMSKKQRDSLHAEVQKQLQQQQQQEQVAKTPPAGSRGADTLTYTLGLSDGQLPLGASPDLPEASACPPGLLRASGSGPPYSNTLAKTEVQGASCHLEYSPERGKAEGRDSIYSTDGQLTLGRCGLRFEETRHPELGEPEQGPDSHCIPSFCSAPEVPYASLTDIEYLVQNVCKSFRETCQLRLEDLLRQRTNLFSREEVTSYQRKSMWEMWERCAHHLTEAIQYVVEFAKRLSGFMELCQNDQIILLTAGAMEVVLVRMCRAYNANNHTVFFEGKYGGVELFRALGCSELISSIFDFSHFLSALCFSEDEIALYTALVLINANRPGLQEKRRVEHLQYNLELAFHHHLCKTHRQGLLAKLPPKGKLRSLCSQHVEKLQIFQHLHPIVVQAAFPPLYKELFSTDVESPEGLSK
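Stably transfected Drosophila Schneider cells are the test system, with ROR gamma fused to Gal4 and luciferase under UAS control; luminescence is read after 20 hr of 700 uM copper sulfate induction at ambient temperature.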
IL1B secr inh: inflammasome signaling inhibition, IL-1 beta readout. AID 743279. activity change, % at 57.5 µM. 4.7% of 360,000 active. THP-1 LPS/ATP IL-1B secretion, AlphaLISA, 16 h; active compounds read low; in the data active = activity change below about -50%; inconclusive = mostly about -30% to -49%
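THP-1 cells pretreated 1 hr with compounds (up to 57.5 uM final), then stimulated with LPS (250 ng/mL final) plus ATP (1.25 mM final); secreted IL-1B measured by AlphaLISA after 16 hr, decreased signal indicating inhibition.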
Each line names hits and unclear results; the compound was inactive in the other large screens; ! = not active in a repeat. Unless noted, calls follow the shape of the dose curve; as a rule, active = well fitted curve in the direction sought with a large enough effect; inconclusive = small, poorly fitted or top-dose-only effect, or another doubt; inactive = no such curve, though single readings can be large; an effect the other way counts as inactive or inconclusive.

COc1ccccc1OP(=O)(Nc1cccnc1)Oc1ccccc1OC	MCF10A rerep inconclusive, RORg inh inconclusive
CCN1C[C@]2(C)CC[C@H](OC)[C@]34C5C[C@@H]6CC[C@@](O)(C5C(=O)O6)C(C13)[C@@H](OC(=O)c1ccccc1)C24	none (no result: MCF10A rerep, SW480 rerep, IL1B secr inh)
C[N+]1(C)[C@@H]2CC[C@H]1CC(OC(=O)C(c1ccccc1)c1ccccc1)C2 (some centres undefined)	none
O=c1ccc2cc(OC3OC(CO)C(O)C(O)C3O)c(O)cc2o1 (centres undefined)	RORg inh inconclusive (no result: MCF10A rerep, SW480 rerep, IL1B secr inh)
NP(=O)(OCCCCc1ccccc1)Oc1ccccc1Cl (centres undefined)	RORg inh inconclusive
Brc1cccc(-c2ccccc2)c1	none (no result: MCF10A rerep, SW480 rerep, IL1B secr inh)
CN[C@@H](C)[C@H]1CC[C@@H](N)[C@@H](O[C@@H]2[C@@H](O)[C@@H](O[C@H]3OC[C@@](C)(O)[C@@H](NC)[C@@H]3O)[C@H](N)C[C@@H]2N)O1 (tested in a mixture with another compound)	none (no result: IL1B secr inh)
Cc1ccc2c(c1)C1CN(C)CCC1N2C(=O)Nc1cccc(Cl)c1 (centres undefined)	IL1B secr inh -53
CCn1ccnc1CN1CCCC(C(=O)c2ccc(SC)cc2)C1 (centres undefined)	VP16 counter 6.3µM, RORg inh 1.6µM
CC(=O)N1CCN(c2ccc(OCC3CO[C@@](Cn4ccnc4)(c4ccc(Cl)cc4Cl)O3)cc2)CC1 (some centres undefined)	VP16 counter inconclusive (no result: MCF10A rerep, SW480 rerep, IL1B secr inh)
O=c1[nH]c2ccccc2n1C1CCN(Cc2ccc(-c3nc4ccc(F)cc4nc3-c3ccccc3)cc2)CC1	IL1B secr inh -61 (no result: MCF10A rerep, SW480 rerep, VP16 counter, RORg inh)
N#Cc1ccc(CN2CCCC3(CCN(C(=O)Oc4ccccc4)CC3)C2)cc1	none (no result: MCF10A rerep, SW480 rerep, IL1B secr inh)
NP(=O)(Oc1ccccc1Cl)Oc1ccccc1Cl	MCF10A rerep 0.65µM
Cc1ccc(S(=O)(=O)Nc2ccc3ncccc3c2[N+](=O)[O-])cc1	MCF10A rerep inconclusive, SW480 rerep inconclusive (no result: VP16 counter, RORg inh)
CC(N)C(O)c1ccc(O)c(O)c1 (centres undefined)	none (no result: MCF10A rerep, SW480 rerep, IL1B secr inh)
CC1=CC2OC3CC4OC(=O)C=CC=CC(=O)OCCC(C)C(O)C(=O)OCC2(CC1O)C4(C)C31CO1 (centres undefined)	SW480 rerep inconclusive, IL1B secr inh -98 (no result: VP16 counter, RORg inh)
O=C(c1ccc(CNS(=O)(=O)c2ccc(Br)cc2)cc1)N1CCC2(CC1)OCCO2	MCF10A rerep inconclusive, SW480 rerep 0.58µM!
Cc1ccccc1C1=NCC(=O)N(CC(=O)NCc2ccco2)c2sc3c(c21)CCCC3	MCF10A rerep inconclusive, VP16 counter 13µM, RORg inh inconclusive, IL1B secr inh -71
O=C(c1ccc2c(=O)n(Cc3ccc4c(c3)OCO4)c(=S)[nH]c2c1)N1CCC2(CC1)OCCO2	VP16 counter inconclusive, RORg inh 13µM
Cc1ccccc1C(=O)NNC(=S)NC(=O)COc1ccccc1	VP16 counter inconclusive, RORg inh 13µM
CC(=O)OC[C@]12C[C@H](OC(=O)CC(C)C)C(C)=C[C@H]1O[C@H]1[C@H](O)[C@@H](OC(C)=O)[C@@]2(C)[C@]12CO2	RORg inh 0.025µM (no result: MCF10A rerep, SW480 rerep, IL1B secr inh)
Cn1ccc(NC(=O)CCl)n1	VP16 counter 4.5µM, RORg inh 5µM, IL1B secr inh -102
CC[C@@H](O)C[C@H]1CCC[C@@]2(C[C@@H]3OC(=O)/C=C/[C@@](C)(O)[C@@H](O)[C@H](C)[C@@H](O)[C@H](OC4CCC(N(C)C)C(C)O4)[C@@H](O)[C@](C)(O)CCCCC/C=C/[C@@H]4CC(C)(C)O[C@@]4(O)C[C@H](O2)[C@H]3C)O1 (some centres undefined)	MCF10A rerep inconclusive, SW480 rerep inconclusive, IL1B secr inh -56 (no result: VP16 counter, RORg inh)
CN1CCCCC1Cn1cc(C(=O)c2cc([N+](=O)[O-])ccc2I)c2ccccc21 (centres undefined)	none (no result: MCF10A rerep, SW480 rerep, IL1B secr inh)
CCC(=O)Nc1ccc(Cl)c(Cl)c1	none
Oc1cccc(Cl)c1Cl	none (no result: MCF10A rerep, SW480 rerep, IL1B secr inh)
CCCCCC(O)C1C(=O)OC(C)C(O)\C=C/C=C\C=C/C=C\C=C(\C)C(O)C(O)C(O)CC(O)CC(O)CC(O)CC(O)CC1O (centres undefined)	none (no result: IL1B secr inh)
C=CC(=O)OCC(C)C	none (no result: MCF10A rerep, SW480 rerep, IL1B secr inh)
CCCCOP(=O)(c1ccc(N(C)C)cc1)C(Nc1ccccc1)c1ccccc1 (centres undefined)	MCF10A rerep 21µM, SW480 rerep inconclusive, RORg inh inconclusive, IL1B secr inh -96
Cc1cccc(NP(=O)(Oc2ccccc2F)Oc2ccccc2F)c1	MCF10A rerep inconclusive, SW480 rerep inconclusive, RORg inh inconclusive, IL1B secr inh -99
C=C1C/C(=C/C)C(=O)O[C@@H]2CCN3CC=C(COC(=O)[C@]1(C)O)[C@@H]23	none (no result: MCF10A rerep, SW480 rerep, IL1B secr inh)
Brc1ccc2c(c1)C(OC1CN3CCC1CC3)c1ccccc1CS2 (centres undefined)	MCF10A rerep inconclusive, SW480 rerep inconclusive, VP16 counter inconclusive, RORg inh inconclusive, IL1B secr inh -80
CC(=O)C1=C(O)[C@@H]2[C@@H]3c4c[nH]c5cccc(c45)C[C@@H]3C(C)(C)N2C1=O	none (no result: MCF10A rerep, SW480 rerep, IL1B secr inh)
O=C(COc1ccccc1)Nc1ccc(Cl)cc1C(=O)c1ccccc1	none
Cc1ccc2nc(-c3ccc(CN4CCC(n5c(=O)[nH]c6ccccc65)CC4)cc3)c(-c3ccccc3)nc2c1	IL1B secr inh -74 (no result: MCF10A rerep, SW480 rerep, VP16 counter, RORg inh)
O=C(c1ccc(CNS(=O)(=O)c2ccccc2)cc1)N1CCC2(CC1)OCCO2	RORg inh inconclusive
C[C@H]1CCC/C=C/[C@@H]2C[C@H](O)C[C@H]2[C@H](O)/C=C/C(=O)O1	MCF10A rerep 0.65µM!, SW480 rerep inconclusive, IL1B secr inh -53
C[C@H]1COC(=O)[C@@H](Cc2ccc(F)cc2)CC/C=C/C[C@H](CC(=O)N(CCO)Cc2ccccc2)C(=O)N1	none (no result: VP16 counter, RORg inh)
CCc1ccc(CNCCc2ccccc2F)cc1	SW480 rerep inconclusive, IL1B secr inh -57
CN1CC[C@@]2(CCCN(C(=O)c3ccncc3)C2)C1	none (no result: MCF10A rerep, SW480 rerep, IL1B secr inh)
COc1ccc(CC(=O)NC(=S)NNC(=O)COc2c(C)cccc2C)cc1	MCF10A rerep inconclusive, RORg inh 13µM
C=C1C(=O)O[C@@H]2C[C@@H](C)[C@@H]3C=CC(=O)[C@@]3(C)[C@@H](O)[C@H]12	MCF10A rerep 0.92µM, SW480 rerep inconclusive, VP16 counter 3.2µM, RORg inh 3.2µM, IL1B secr inh -106
Cc1ccc(N/N=C/C=C/c2ccco2)cc1	MCF10A rerep 12µM, SW480 rerep 21µM, IL1B secr inh inconclusive (no result: VP16 counter, RORg inh)
O=C1CCCC2[C@@H]3CCCN4CCC[C@@H](CN12)C34 (some centres undefined)	none (no result: MCF10A rerep, SW480 rerep, IL1B secr inh)
Cc1ccc(NP(=O)(Oc2ccccc2F)Oc2ccccc2F)cc1C	MCF10A rerep inconclusive, SW480 rerep inconclusive, RORg inh inconclusive, IL1B secr inh -84
CCC1COC(Cn2cncn2)(c2ccc(Cl)cc2Cl)O1 (centres undefined)	none (no result: MCF10A rerep, SW480 rerep, IL1B secr inh)
C=Cn1ccnc1P(=S)(c1c(C)nn(-c2ccccc2)c1C)c1nccn1C=C	none
CCCCC/C(=N/O)c1c(C)[nH]c2ccccc12	MCF10A rerep inconclusive, IL1B secr inh -62
CCC(C)C(NC(=O)CCCNC(=O)CCC(=O)OC1O[C@H]2OC3(C)CC[C@H]4[C@H](C)CCC(C1C)C24OO3)C(=O)O (some centres undefined)	none (no result: MCF10A rerep, SW480 rerep, IL1B secr inh)
O=C(CNC(=O)c1ccccc1Cl)Nc1ccc(Br)cc1C(=O)c1ccccc1	RORg inh inconclusive

Screens deposited in PubChem by National Center for Advancing Translational Sciences (NCATS).
